Rows were chosen to be rich in hits. Some 6% of all compounds tested hit in one or more screens of this group.
DRD3 antagonist – blocks the human D3 dopamine receptor. D3R cells, DiscoveRx beta-arrestin luminescence, antagonist mode; stronger effect = lower value. AID 652054. P35462. max response, negative = inhibition, %. 360,000 compounds, 2.5% hits; in the data active means max response below about -50%; inconclusive means no clear call, values can overlap the other calls; further: on the % scale 0 is the no-effect control and ±100 the full control effect
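Cells plated overnight at 1500 cells/well, then exposed to library compounds with dopamine controls for 90 minutes at 37 degrees C. DiscoveRx reagent added for 30–60 minutes at room temperature; luminescence read, quantitative HTS format.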
D1 antagonist – antagonists of human D1 dopamine receptor; P21728; HEK293 TREx D1 cells, calcium flux, dopamine EC80; stronger effect = lower value; activity change, negative = inhibition, % at 10 µM; 360,000 compounds, 3.2% hits; AID 504652; in the data active means activity change below about -30%; further: on the % scale 0 is the no-effect control and ±100 the full control effect
Target sequence (P21728 whole entry, looked up): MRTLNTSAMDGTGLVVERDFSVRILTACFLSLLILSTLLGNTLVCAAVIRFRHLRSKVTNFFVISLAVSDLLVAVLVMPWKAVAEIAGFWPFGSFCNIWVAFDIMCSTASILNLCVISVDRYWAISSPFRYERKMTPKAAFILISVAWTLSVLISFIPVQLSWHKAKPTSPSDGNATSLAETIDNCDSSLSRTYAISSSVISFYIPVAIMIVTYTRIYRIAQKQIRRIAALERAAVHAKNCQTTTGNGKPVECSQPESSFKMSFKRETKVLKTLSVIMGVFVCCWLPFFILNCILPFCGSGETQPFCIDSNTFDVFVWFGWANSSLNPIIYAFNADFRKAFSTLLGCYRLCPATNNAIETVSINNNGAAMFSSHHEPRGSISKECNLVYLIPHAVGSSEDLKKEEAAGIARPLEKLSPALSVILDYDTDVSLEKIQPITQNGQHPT
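Tetracycline-induced HEK293 T-REx cells with force-coupled D1 receptor were loaded with a no-wash calcium dye. Compound was added after a 10 s baseline and read kinetically for 180 s; EC80 dopamine was then added and calcium flux followed another 180 s.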
DRD3 agonist – agonists of human D3 dopamine receptor. 410,000 compounds, 0.58% hits. D3R DiscoveRx beta-arrestin cells, luminescence, 90 min. max activation, %; in the data active means max activation above about 30%; further: 0% is about no effect
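Cells at 1500/well, incubated overnight, then treated with pinned compounds (dopamine as control) for 90 min at 37 degrees C. DiscoveRx reagent added for 30 - 60 minutes at room temperature; luminescence read.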
D1 ag – agonists of human D1 dopamine receptor; activation, % at 2 µM; HEK293 T-REx D1 cells, calcium flux, agonist mode; 360,000 compounds, 1% hits; P21728; in the data active means activation above about 30%; further: 0% is about no effect
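Agonism was scored from calcium flux recorded over 180 s (1 read/s) after pintool compound addition, following a 10-cycle baseline. Cells were inducible force-coupled HEK293 TREx D1, plated overnight at 30 C and loaded with no-wash calcium dye.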
D1 PAM – human D1 dopamine receptor positive modulation. HEK293 TREx D1 cells, calcium flux, dopamine EC20 potentiation. potentiation, % at 10 µM. 360,000 compounds, 0.036% hits; in the data active means potentiation above about 30%; further: 0% is about no effect
* = called active by the depositor; u = inconclusive; x = no result given.

SMILES | DRD3 antagonist | D1 antagonist | DRD3 agonist | D1 ag | D1 PAM
O=C(Nc1nc2ccccc2n1CCOc1ccc(Cl)cc1)c1ccco1 | 3 | -1 | -7 | 4 | -2
Cc1ccc2nc(CSc3nnc(NC(=O)c4ccc(C(C)(C)C)cc4)s3)cc(=O)n2c1 | x | 17 | 5 | 1 | 1
COc1ccc(C(=O)CC(=O)c2ccc(C(C)(C)C)cc2)cc1 | 5 | x | -38 | x | x
COc1ccc(C2Nc3ccccc3C(=O)N2NC(C)=O)c(OC)c1 (centres undefined) | 36 | -6 | -3 | 4 | 0
COc1ccc(CNC[C@@H](CCCCN(C)Cc2ccc(OC)cc2)N2C[C@H](c3ccccc3)N(CCc3ccc(Cl)c(Cl)c3)C(=O)C2=O)cc1 | -7 | 126 | -13 | 39* | 0
Brc1cccc(OCCOCCn2ccnc2)c1 | -22 | -2 | -3 | 3 | -1
Cc1cc(Br)ccc1NC(=O)c1cc2c(=O)n(C)c3cc(Cl)ccc3c2s1 | x | 5 | -13 | 1 | 8
CC1(C(=O)Nc2cccc3ccccc23)CC1(Br)Br (centres undefined) | 13 | -31* | 2 | 0 | -12
CCCn1cc(S(=O)(=O)CC(=O)NC2CCCCC2)c2ccccc21 | -66* | 3 | -25 | 0 | -4
Cc1[nH]c2ccccc2c1/C=C/c1nc2ccccc2c(=O)n1-c1cccc([N+](=O)[O-])c1 | -21 | -37* | 5 | -1 | -10
Cc1cccc([C@@H]2[C@@H]3C(=O)N(Cc4ccccc4)C(=O)[C@@H]3[C@]3(C)C(=O)N(c4cccc(Cl)c4)C(=O)N23)c1 | -60* | 5 | -5 | 3 | -5
SC(COCc1ccccc1)CN1CCN(Cc2ccc3c(c2)OCO3)CC1 (centres undefined) | -55* | 2 | -16 | 4 | 3
Oc1c(I)cc(Cl)c2cccnc12 | -71* | 8 | -93 | 0 | 3
CCOC(=O)c1sc(N2C(=O)c3oc4cc(C)c(C)cc4c(=O)c3C2c2ccc(C)cc2)nc1C (centres undefined) | x | -23 | -11 | 0 | -4
COc1ccc(CN2CCCC(C(=O)Nc3cccc(-n4cccn4)c3)C2)cc1 (centres undefined) | -27 | -53* | -13 | 13 | -4
COc1ccccc1C(C)Nc1ccc(S(=O)(=O)N2CCN(C)CC2)cc1[N+](=O)[O-] (centres undefined) | -4 | -65* | 1 | 0 | -8
CCOC(=O)c1ccccc1NC(=O)N(Cc1ccco1)C1CCN(C(C)=O)CC1 | x | 0 | -18 | 0 | 5
Cc1cc(OCCSc2nnc(-c3cccs3)n2C)ccc1Cl | 1 | -20 | -1 | 35* | -13
Fc1ccc(Nc2nc(SCc3ccccc3F)nc3ccccc23)cc1 | x | -3 | 16 | 10 | -1
O=C(Nc1ccc(F)cc1F)C(Cc1ccccc1)N1Cc2ccccc2C1=O (centres undefined) | x | 4 | -16 | -1 | 0
CC(=O)c1cc2cccc(OC3(C)CCN(Cc4ccc(-c5ccccn5)cc4)C3)c2o1 (centres undefined) | -53* | x | -10 | x | x
Cc1ccc(C)c(N2CCN(c3nc4ccc(Cl)cc4n4cnnc34)CC2)c1 | x | -22 | 1 | 2 | -2
Fc1ccc(-c2nc(Nc3cccc(C(F)(F)F)c3)nc3c2COc2ccccc2-3)cc1 | x | 3 | 5 | 29 | -2
Cc1ccc(-c2csc3n[nH]c(=S)n23)cc1 | -100* | -4 | -2 | 1 | 3
CCOc1ccc(C(=O)NC2CC3CCCC(C2)N3Cc2ccccc2)cc1 (centres undefined) | -54* | -16 | -9 | 5 | -14
SMILES | DRD3 antagonist | D1 antagonist | DRD3 agonist | D1 ag | D1 PAM
COc1ccccc1N1CCN(Cc2cc(=O)n3ccsc3n2)CC1 | -30 | 18 | -15 | 0 | 3
Cc1cc(-n2c(=O)[nH]c(=O)n(C)c2=O)ccc1Oc1ccc(S(=O)(=O)C(F)(F)F)cc1 | x | x | -18 | x | x
CCOc1ccc(S(=O)(=O)Nc2ccc(C(=O)NCC(c3ccco3)N3CCCCC3)cc2)cc1 (centres undefined) | -24 | 0 | -27 | 33* | 4
COc1ccc(-n2cc(C(=O)N(CCN(C)C)Cc3ccccc3)c3ccccc3c2=O)cc1 | x | -3 | -12 | 5 | -1
NS(=O)(=O)c1cccc(NC(=O)c2cc(=O)c3ccccc3o2)c1 | 14 | -4 | 6 | 2 | -3
Cc1ccc(C(=O)NCC(=O)OCc2cc(=O)n3c(C)csc3n2)cc1 | x | -16 | 8 | -1 | -5
Cc1ccc(C)c(N2CCN(S(=O)(=O)c3ccc4[nH]c(=O)ccc4c3)CC2)c1 | 18 | -11 | 1 | 4 | -4
C[C@@H]1NC(=O)[C@@H](N)CNC(=O)[C@H](C2CCNC(N)=N2)NC(=O)/C(=C/NC(N)=O)NC(=O)[C@H](CNC(=O)C[C@@H](N)CCCN)NC1=O (some centres undefined) | x | x | -12 | x | x
CC(C)CC1Nc2ncnc(N3CCN(c4ccccc4)CC3)c2N(Cc2ccc(Cl)cc2)C1=O (centres undefined) | -23 | 0 | -10 | 0 | 2
Cc1cccnc1Nc1nc(-c2ccccc2)cs1 | 29 | 16 | -1 | 8 | -1
CC(C)Oc1ccc(CNC(=O)CN2C(=O)CCn3nc(-c4cn(C)c5ccccc45)cc32)cc1 | x | 17 | -19 | 1 | -4
OC[C@H]1O[C@@H](O[C@H]2[C@H](O)[C@@H](O)[C@H](O)O[C@@H]2CO)[C@H](O)[C@@H](O)[C@@H]1O | x | x | 8 | x | x
COCCNC(=O)c1ccc(CN2CCc3ccccc3C2)cc1 | u | 19 | -15 | 1 | 0
COc1ccc(NCc2cc3cc4c(cc3n(CC(=O)Nc3ccc(F)cc3)c2=O)OCCO4)cc1 | x | 2 | -2 | 24 | -3
Cc1ccc(SCc2nc(-c3ccc(C(=O)NCc4ccc(Cl)cc4)cc3)oc2C)cc1 | x | -84* | 7 | 2 | -3
COc1ccc(CCNC(=O)CCCCn2c(=O)c3ccccc3n(Cc3cccc(C)c3)c2=O)cc1OC | x | -5 | -6 | 1 | 1
OC(COCc1ccccc1)CN1CCN(Cc2ccc3c(c2)OCO3)CC1 (centres undefined) | -20 | 6 | -13 | 2 | -2
Cc1cc(C)c2cc3c(N)c(C(=O)N4CCc5ccccc5C4)sc3nc2c1 | -11 | 9 | 3 | 2 | -5
NCCCCCc1cn([C@@H](CO)C(=O)NCCCCCCCCCCC(=O)N2CCNCC2)nn1 | 26 | -32* | 2 | 3 | -4
Cc1oc(-c2ccc(C(=O)Nc3ccccc3F)cc2)nc1COc1ccccc1 | x | -22 | 1 | 18 | -2
C=CCNC(=O)CN(c1ccc(F)cc1)S(=O)(=O)c1ccc(OC)cc1 | 14 | -49* | 0 | 3 | -12
CCOC(=O)c1sc(NC(=O)Nc2ccccc2Cl)cc1C | 6 | -39* | -30 | 15 | -6
S=C(NCCc1ccccc1)N/N=C/c1ccccc1Cl | -24 | -33* | -13 | 5 | 5
Cc1ccc(NS(=O)(=O)c2ccc3c(c2)CCN3C(=O)CCC(=O)O)cc1Cl | -6 | 0 | 0 | 40* | -24
O=C(COCc1cc(-c2ccc(F)cc2)on1)Nc1cc(Cl)ccc1O | x | -37* | 18 | 17 | 1
COc1ccc2c(c1)sc1ncc(C(=O)NCc3cccc(C)c3)c(=O)n12 | x | 0 | 6 | 0 | -2
CCCC(=O)N(c1ccc2oc(C)c(C(C)=O)c2c1)S(=O)(=O)c1ccc(C(=O)O)cc1 | -25 | -42* | -12 | 1 | -8

From PubChem
